Results filed as inconclusive are left out. Active and inactive are the calls of the source. Unless noted, calls come from the whole dose curve; as a rule, active = well fitted curve in the direction sought with a large enough effect in the repeat runs; inconclusive = weak or mixed curves; inactive = no such curve, though single readings can be large; an effect the other way counts as inactive or inconclusive.
Assays:
[1] = A CellTox Green Cytotoxicity Assay to monitor cytotoxicity in HEK293 cells - 32 hour (AID 1224881); note: nearly all actives have a fitted effect of over 40% in size
Method in brief: (§1)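 Read-out: fluorescence of a cell-impermeant cyanine dye staining DNA of dead cells, proportional to cytotoxicity. HEK293, 600 cells/well with reagent, compound (23 nL DMSO) added after 5 h; reads at 0, 8, 16, 24, 32, 40 h.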

[2] = A CellTox Green Cytotoxicity Assay to monitor cytotoxicity in HepG2 cells - 0 hour (AID 1224882); note: nearly all actives have a fitted effect of over 35% in size
Method in brief: (§2)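 HepG2, 600 cells/well premixed w/ CellTox Green; 5 h settle, 37 C/5% CO2; pintool cpd add (DMSO); 37 C, 40 h; fluorescence read at 0, 8, 16, 24, 32, 40 h.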

[3] = A CellTox Green Cytotoxicity Assay to monitor cytotoxicity in HepG2 cells - 32 hour (AID 1224883); note: nearly all actives have a fitted effect of over 50% in size
Method in brief: as §2

[4] = qHTS RealTime-Glo MT Cell Viability Assay in HepG2 cells - 16 hour (AID 1224885); note: nearly all actives have a fitted effect of over 50% in size
Method in brief: (§3)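 Real-time, nonlytic viability: 600 HepG2 cells/well mixed with NanoLuc enzyme plus prosubstrate; 5 h settle, compound (DMSO) added by pintool; luminescence monitored over 40 h at 37 C.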

[5] = qHTS RealTime-Glo MT Cell Viability Assay in HEK293 cells - 24 hour (AID 1224886); note: nearly all actives have a fitted effect of over 50% in size; note: potency is the fitted concentration of half-maximal effect; for activity change, negative = cytotoxicity: top concentration of the series differs between compounds
Method in brief: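 Cells + reagent dispensed (600 cells/well, HEK293) → 5 h at 37 C/5% CO2 → 23 nL compound in DMSO pinned → 40 h at 37 C → luminescence read at 0, 8, 16, 24, 32, 40 h.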

[6] = qHTS RealTime-Glo MT Cell Viability Assay in HEK293 cells - 8 hour (AID 1224887); note: nearly all actives have a fitted effect of over 50% in size; note: potency is the fitted concentration of half-maximal effect; for activity change, negative = cytotoxicity: top concentration of the series differs between compounds
Method in brief: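 Luminescence readout at each listed time point; HEK293, 600 cells/well, RealTime-Glo MT reagent added with cells; compounds pinned (23 nL in DMSO) after 5 h at 37 C; continuous culture at 37 C.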

[7] = A CellTox Green Cytotoxicity Assay to monitor cytotoxicity in HEK293 cells - 16 hour (AID 1224888); note: nearly all actives have a fitted effect of over 35% in size
Method in brief: as §1

[8] = qHTS RealTime-Glo MT Cell Viability Assay in HepG2 cells - 0 hour (AID 1224889); note: nearly all actives have a fitted effect of over 50% in size
Method in brief: as §3

[9] = qHTS assay to identify small molecule antagonists of the estrogen receptor alpha (ER-alpha) signaling pathway using the BG1 cell line in the presence of 0.1 nM 17-beta-estradiol - cell viability counter screen (AID 1259241); note: nearly all actives have a fitted effect of over 40% in size
Method in brief: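 Cells were plated and left 24 hr, compounds in DMSO were pinned in, 17beta-estradiol was added to 0.1 nM final, and after 22 hr CellTiter-Fluor reagent was added for 30 min before fluorescence was read.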

[10] = qHTS assay to identify small molecule antagonists of the androgen receptor (AR) signaling pathway using the MDA cell line in the presence of 0.5 nM R1881 - cell viability counter screen (AID 1259242); note: nearly all actives have a fitted effect of over 45% in size; note: potency is the fitted concentration of half-maximal effect
Method in brief: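 Live-cell protease fluorescence, CellTiter-Fluor, 30 min at 37C. Cells: MDA-kb2, 3,000/well, preincubated 5 hr. Compounds plus 0.5 nM R1881 final, 16 hr, 37C, 0% CO2.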

[11] = qHTS assay to identify small molecule HDAC inhibitors (AID 1259364);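 note: wild-type HCT-116 cells with endogenous class I/II HDAC activity; top concentration of the series differs between compounds; nearly all actives have a fitted effect of over 45% in size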
Method in brief: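 HCT-116 (wild type), 1,500 cells/well, overnight; compound 2 hr 37C 5% CO2; HDAC-Glo I/II reagent 30 min RT; luminescence readout.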

[12] = qHTS assay to identify small molecule HDAC inhibitors - cell viability counter screen (AID 1259365)
Method in brief: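 Counter screen in wild-type HCT-116 cells: compounds dissolved in DMSO are pin-transferred onto overnight-plated cells and left 2hr at 37C. ATP-based CellTiter-Glo luminescence then measures viable cells.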

[13] = qHTS assay to identify small molecule agonists of the sonic hedgehog signaling (Shh) pathway - cell viability counter screen (AID 1259366); note: nearly all actives have a fitted effect of over 50% in size
Method in brief: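 Cells are plated at 2,000 per well and left 4hr at 37C, 5% CO2 before compound addition. After 23hr of treatment, CellTiter-Fluor reagent is added for 1hr at 37C and fluorescence is measured.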

[14] = qHTS assay to identify small molecule antagonists of the sonic hedgehog signaling (Shh) pathway - cell viability counter screen (AID 1259367); note: nearly all actives have a fitted effect of over 55% in size
Method in brief: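 Cytotoxicity was assessed in parallel with Shh reporter activity by measuring live-cell protease fluorescence (CellTiter-Fluor) in NIH/3T3 cells stably carrying Gli1-Luc, treated with compound under conditioned medium stimulation for 23 hr plus 1 hr reagent incubation.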

[15] = qHTS assay to identify small molecule agonists of the sonic hedgehog signaling (Shh) pathway (AID 1259368; calls by dose curve;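 note: NIH/3T3-derived 3T3Gli1-Luc cells carrying a stable Gli1-driven firefly luciferase reporter; series mostly up to about 92 µM; nearly all actives have a fitted effect of over 15% in size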)
Method in brief: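 Read-out: firefly luciferase luminescence from a Gli1 response element reporter stably integrated in NIH/3T3-derived 3T3Gli1-Luc cells, measured 30 min at room temperature after reagent addition. Compound exposure lasted 24 hr at 37 C, 5% CO2.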

[16] = A CellTox Green Cytotoxicity Assay to monitor cytotoxicity in HepG2 cells - 8 hour (AID 1224890); note: nearly all actives have a fitted effect of over 45% in size
Method in brief: as §2

[17] = target: Androgen receptor (Homo sapiens) (UniProt P10275); test: qHTS assay to identify small molecule antagonists of the androgen receptor (AR) signaling pathway using the MDA cell line in the presence of 0.5 nM R1881 (AID 1259243); note: nearly all actives have a fitted effect of over 50% in size
Method in brief: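 MDA-kb2, MMTV-luc (AR/GR elements); 3,000 cells/well; cpd + 0.5 nM R1881 final; 16 hr 37C, 0% CO2; ONE-Glo 30 min RT; luminescence.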

[18] = target: Estrogen receptor (Homo sapiens) (UniProt P03372); test: qHTS assay to identify small molecule antagonists of the estrogen receptor alpha (ER-alpha) signaling pathway using the BG1 cell line in the presence of 0.1 nM 17-beta-estradiol (AID 1259244); note: nearly all actives have a fitted effect of over 50% in size; note: potency is the fitted concentration of half-maximal effect
Method in brief: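 Luminescence after ONE-Glo (30 min, room temperature) measured ERE-luciferase activity in VM7Luc4E2 cells treated 22 h with compound and 0.1 nM final 17beta-estradiol as stimulator.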

[19] = qHTS assay to identify small molecule phospholipidosis (PLD) inducers (AID 1259344; active = well fitted curve in the direction sought with a large enough effect; an effect the other way counts as inactive or inconclusive)
Method in brief: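 Cells (HepG2, 900 per well) attach for 4 h, receive LipidTOX Red and compound together, incubate 24 h at 37 C, are fixed 30 min with paraformaldehyde/Hoechst, then imaged at one site per well.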

[20] = A CellTox Green Cytotoxicity Assay to monitor cytotoxicity in HEK293 cells - 8 hour (AID 1224884); note: nearly all actives have a fitted effect of over 35% in size
Method in brief: as §1
% is set by controls: 0 for no effect and ±100 for the full control effect.

Sequence of Estrogen receptor (Homo sapiens) (P03372 whole entry, looked up): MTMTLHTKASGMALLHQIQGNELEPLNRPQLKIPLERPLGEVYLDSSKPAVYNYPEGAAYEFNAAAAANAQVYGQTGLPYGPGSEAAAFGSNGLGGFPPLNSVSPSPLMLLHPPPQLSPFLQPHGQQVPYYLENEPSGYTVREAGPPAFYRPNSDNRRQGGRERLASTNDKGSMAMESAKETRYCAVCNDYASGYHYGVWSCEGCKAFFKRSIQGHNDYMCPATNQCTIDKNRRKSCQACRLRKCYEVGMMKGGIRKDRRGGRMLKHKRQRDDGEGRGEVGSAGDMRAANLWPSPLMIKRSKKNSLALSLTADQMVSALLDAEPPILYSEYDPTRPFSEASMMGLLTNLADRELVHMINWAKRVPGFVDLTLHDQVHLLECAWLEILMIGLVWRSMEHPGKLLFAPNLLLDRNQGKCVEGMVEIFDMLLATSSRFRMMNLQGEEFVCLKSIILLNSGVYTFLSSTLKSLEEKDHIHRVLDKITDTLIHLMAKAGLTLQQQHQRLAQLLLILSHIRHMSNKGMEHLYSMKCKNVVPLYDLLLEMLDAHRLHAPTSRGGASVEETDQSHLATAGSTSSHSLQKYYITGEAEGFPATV
Sequence of Androgen receptor (Homo sapiens) (P10275 whole entry, looked up): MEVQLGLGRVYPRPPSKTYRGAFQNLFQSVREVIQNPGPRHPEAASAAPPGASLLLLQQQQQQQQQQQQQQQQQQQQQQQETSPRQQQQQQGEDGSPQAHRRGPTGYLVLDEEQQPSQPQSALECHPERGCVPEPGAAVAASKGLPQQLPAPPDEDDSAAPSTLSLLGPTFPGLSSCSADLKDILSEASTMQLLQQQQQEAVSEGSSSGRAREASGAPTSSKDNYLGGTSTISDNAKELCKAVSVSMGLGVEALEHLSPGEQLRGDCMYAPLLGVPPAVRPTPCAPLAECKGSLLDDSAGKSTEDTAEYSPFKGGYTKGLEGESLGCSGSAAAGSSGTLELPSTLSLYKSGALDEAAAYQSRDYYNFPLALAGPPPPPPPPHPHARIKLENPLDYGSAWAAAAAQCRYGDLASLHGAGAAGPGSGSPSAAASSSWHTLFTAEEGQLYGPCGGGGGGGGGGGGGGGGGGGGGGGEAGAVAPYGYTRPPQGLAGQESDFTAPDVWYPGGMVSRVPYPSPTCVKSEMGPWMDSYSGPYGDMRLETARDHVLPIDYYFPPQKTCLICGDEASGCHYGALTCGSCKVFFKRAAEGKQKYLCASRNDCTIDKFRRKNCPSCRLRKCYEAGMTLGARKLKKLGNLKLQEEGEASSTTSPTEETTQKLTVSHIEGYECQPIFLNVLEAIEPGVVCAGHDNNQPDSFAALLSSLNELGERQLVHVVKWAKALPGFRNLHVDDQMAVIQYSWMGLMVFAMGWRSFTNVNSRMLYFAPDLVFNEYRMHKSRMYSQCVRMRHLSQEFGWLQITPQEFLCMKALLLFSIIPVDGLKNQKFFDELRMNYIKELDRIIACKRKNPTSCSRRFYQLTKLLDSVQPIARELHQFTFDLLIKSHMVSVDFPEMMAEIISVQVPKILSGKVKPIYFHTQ

CCOC(=O)c1ccccc1OC
inactive: Potency [1] | Potency [2] | Potency [3] | Potency [4] | Potency [5] | Potency [6] | Potency [7] | Potency [8] | Potency [9] | Potency [10] | Potency [11] | Potency [12] | Potency [13] | Potency [14] | Potency [15]

COc1ccc(C(=O)c2cccc(O)c2)c(OC)c1
inactive: Potency [1] | Potency [2] | Potency [3] | Potency [4] | Potency [5] | Potency [6] | Potency [7] | Potency [8] | Potency [16] | Potency [9] | Potency [10] | Potency [17] | Potency [18] | Potency [11] | Potency [12] | Potency [13] | Potency [14] | Potency [15]

C=CC(=O)NCOCC(C)C
inactive: Potency [1] | Potency [2] | Potency [3] | Potency [4] | Potency [5] | Potency [6] | Potency [7] | Potency [8] | Potency [16] | Potency [9] | Potency [10] | Potency [11] | Potency [12] | Potency [13] | Potency [14] | Potency [15]

CCC(C(=O)OCCOCCN(CC)CC)c1ccccc1 (centres undefined)
inactive: Potency [1] | Potency [2] | Potency [3] | Potency [4] | Potency [5] | Potency [6] | Potency [8] | Potency [9] | Potency [10] | Potency [18] | outcome [19] | Potency [11] | Potency [12] | Potency [13] | Potency [14] | Potency [15]

O=c1[nH]c2ccc(S(=O)CCN3CCC(Cc4ccc(F)cc4)CC3)cc2o1 (centres undefined)
inactive: Potency [1] | Potency [2] | Potency [3] | Potency [4] | Potency [7] | Potency [9] | Potency [10] | Potency [11] | Potency [12] | Potency [13] | Potency [14] | Potency [15]

CCOc1cc(N)c(Cl)cc1C(=O)NCC1CN(Cc2ccc(F)cc2)CCO1 (centres undefined)
inactive: Potency [1] | Potency [2] | Potency [3] | Potency [20] | Potency [9] | Potency [10] | Potency [18] | outcome [19] | Potency [11] | Potency [12] | Potency [13] | Potency [14]
active: Potency [5] 15.1 µM | Potency [6] 19 µM

CC(=O)Nc1ccccc1C
inactive: Potency [1] | Potency [2] | Potency [3] | Potency [4] | Potency [5] | Potency [6] | Potency [7] | Potency [8] | Potency [16] | Potency [9] | Potency [10] | Potency [18] | Potency [11] | Potency [12] | Potency [13] | Potency [14] | Potency [15]

CCCC(=O)O[C@]1(C(=O)COC(=O)CC)CC[C@H]2[C@@H]3CCC4=CC(=O)CC[C@]4(C)[C@H]3[C@@H](O)C[C@@]21C
inactive: cytotoxicity increase [1] -18.3% [at 15.8 µM] | cytotoxicity [2] -8.79% [at 15.8 µM] | cytotoxicity increase [3] -8.25% [at 15.8 µM] | activity change, negative = cytotoxic [4] 1.6% [at 15.8 µM] | activity change, negative = cytotoxicity [5] 2.56% [at 15.8 µM] | activity change, negative = cytotoxicity [6] 0.511% [at 15.8 µM] | activity change [7] -13.4% [at 15.8 µM, stronger effect = higher value] | activity change, negative = cytotoxicity [8] -13.7% [at 15.8 µM] | cytotoxicity increase [16] -2.4% [at 15.8 µM] | activity change, negative = cytotoxicity [9] 7.4% [at 19 µM] | viability change, negative = cytotoxic [10] 0.0902% [at 19 µM] | Potency [17] | activity change, negative = inhibition [18] 31.4% [at 19 µM] | PLD induction [19] -3.36% [at 7.66 µM] | activity change, negative = inhibition [11] -0.144% [at 19 µM] | activity change, negative = cytotoxicity [12] -1.94% [at 19 µM] | viability change, negative = cytotoxic [13] 2.28% [at 19 µM] | viability change, negative = cytotoxic [14] -1.17% [at 19 µM] | activity change [15] -1.53% [at 18.9 µM, stronger effect = higher value]

CCCOc1ccc(S(=O)(=O)N2CCN(CC)CC2)cc1-c1nc2c(CC)n(Cc3ccccn3)nc2c(=O)[nH]1
inactive: Potency [1] | Potency [2] | Potency [3] | Potency [4] | Potency [5] | Potency [6] | Potency [7] | Potency [8] | Potency [16] | Potency [9] | Potency [10] | Potency [18] | Potency [12] | Potency [15]

CCCC1C(CC)=CC(CC)=CN1c1ccccc1 (centres undefined)
active: Potency [5] 13.8 µM | Potency [10] 48.6 µM
inactive: Potency [1] | Potency [2] | Potency [3] | Potency [4] | Potency [7] | Potency [8] | Potency [16] | Potency [9] | Potency [11] | Potency [12] | Potency [13] | Potency [14] | Potency [15]

COCCOC(=O)C1=C(C)NC(C)=C(C(=O)OC/C=C/c2ccccc2)C1c1cccc([N+](=O)[O-])c1 (centres undefined)
inactive: Potency [1] | Potency [2] | Potency [3] | Potency [20] | Potency [5] | Potency [7] | Potency [16] | Potency [9] | Potency [10] | outcome [19] | Potency [12] | Potency [14] | Potency [15]

NC(=O)Nc1ccc(Cl)c(Cl)c1
inactive: Potency [1] | Potency [2] | Potency [3] | Potency [4] | Potency [5] | Potency [6] | Potency [7] | Potency [8] | Potency [16] | Potency [9] | Potency [10] | Potency [12] | Potency [13] | Potency [14] | Potency [15]

CCCCOC(=O)CCS
inactive: Potency [1] | Potency [2] | Potency [3] | Potency [4] | Potency [5] | Potency [6] | Potency [7] | Potency [8] | Potency [16] | Potency [9] | Potency [10] | Potency [11] | Potency [12] | Potency [13] | Potency [14] | Potency [15]
active: Potency [18] 27.3 µM

CC1=CC(=O)CC(C)(C)C1(O)/C=C/C(C)=C\C(=O)O (centres undefined)
inactive: Potency [1] | Potency [2] | Potency [3] | Potency [4] | Potency [5] | Potency [6] | Potency [7] | Potency [8] | Potency [16] | Potency [9] | Potency [10] | Potency [11] | Potency [12] | Potency [13] | Potency [14]

CNC(=O)N(c1ccccc1)c1ccccc1
inactive: Potency [1] | Potency [2] | Potency [3] | Potency [4] | Potency [5] | Potency [6] | Potency [7] | Potency [8] | Potency [16] | Potency [9] | Potency [10] | Potency [17] | Potency [18] | Potency [11] | Potency [12] | Potency [13] | Potency [14] | Potency [15]

— PubChem BioAssay (Tox21)
